Experimental data from PubChem BioAssay AID1159580 (chemical genetic matrix, 2015).
Several values for one entry are separate records, joined by “and”; a condition that tells them apart may be missing. Equal values may be shown once. About 2,000 (36%) of roughly 5,500 compounds were called active. Roughly 18% stayed inconclusive and do not appear here. Cut-off read from the data, not from the text of the source: active = normalized growth mostly below about 0.91 (no sharp cut-off); inconclusive = no clear call, values can overlap the other calls; inactive = mostly above about 0.92. This is one part of the list.

Assay: chemical genetic growth profiling, strain panel (AID 1159580);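 note: tested at 20 µM; growth read once vehicle control cultures reached saturation at 30 °C; 1 = growth at the plate median or of vehicle wells; lower values mean less growth of the strain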
Conditions: S. cerevisiae deletion strains, growth OD

Measured: normalized growth

COC(=O)[C@@H]1OC(=O)[C@H]2O[C@@]23[C@@]1(C)CCC1[C@@]2(C)CCC(=O)C(C)(C)C2C[C@@H](OC(C)=O)[C@]13C (some centres not stated)
inactive: locus YAL021C, strain ccr4, hits give low values 1.04 | locus YAL026C, strain drs2, hits give low values 0.992 | locus YAL030W, strain snc1, hits give low values 0.989 | locus YBL061C, strain skt5, hits give low values 0.994 | locus YBR009C, strain hhf1, hits give low values 1.03 | locus YBR021W, strain FUR4, hits give low values 0.997 | locus YBR023C, strain chs3, hits give low values 1 | locus YBR171W, strain sec66, hits give low values 0.959 | locus YBR229C, strain ROT2, hits give low values 1.01 | locus YBR231C, strain swc5, hits give low values 0.974 | locus YBR279W, strain paf1, hits give low values 1.02 | locus YCL011C, strain gbp2, hits give low values 0.998 | locus YCL016C, strain dcc1, hits give low values 1.03 | locus YCL029C, strain bik1, hits give low values 0.997 | locus YCL069W, strain vba3, hits give low values 0.987 | locus YCR088W, strain abp1, hits give low values 0.972 | locus YDL005C, strain med2, hits give low values 0.969 | locus YDL035C, strain GPR1, hits give low values 0.998 | locus YDL040C, strain nat1, hits give low values 0.987 | locus YDL074C, strain BRE1, hits give low values 1.01 | locus YDL101C, strain DUN1, hits give low values 1.02 | locus YDL134C, strain PPH21, hits give low values 1.01 | locus YDL185W, strain tfp1, hits give low values 1.01 | locus YDL192W, strain arf1, hits give low values 0.988 | locus YDR001C, strain nth1, hits give low values 0.983 | locus YDR069C, strain doa4, hits give low values 0.953 | locus YDR101C, strain arx1, hits give low values 0.993 | locus YDR137W, strain rgp1, hits give low values 1 | locus YDR159W, strain sac3, hits give low values 0.92 | locus YDR162C, strain NBP2, hits give low values 0.999 | locus YDR195W, strain ref2 0.926 | locus YDR297W, strain sur2, hits give low values 1 | locus YDR318W, strain mcm21, hits give low values 1.01 | locus YDR334W, strain swr1, hits give low values 0.967 | locus YDR388W, hits give low values 1.01 | locus YDR392W, strain spt3, hits give low values 0.993 | locus YDR502C, strain sam2, hits give low values 1.02 | locus YEL003W, strain gim4, hits give low values 0.986 | locus YEL037C, strain rad23, hits give low values 0.974 | locus YEL061C, strain CIN8 (second series), hits give low values 0.975 | locus YEL061C, strain CIN8, hits give low values 1 | locus YER015W, strain faa2, hits give low values 0.98 | locus YER016W, strain bim1, hits give low values 0.98 | locus YER110C, hits give low values 1 | locus YER111C, strain swi4, hits give low values 0.984 | locus YER155C, strain BEM2 (second series), hits give low values 1.01 | locus YER155C, strain BEM2, hits give low values 1.01 | locus YER167W, strain BCK2, hits give low values 0.988 | locus YFR010W, strain ubp6, hits give low values 0.966 | locus YGL078C, strain dbp3, hits give low values 1.02 | locus YGL086W, strain mad1, hits give low values 1 | locus YGL167C, strain pmr1, hits give low values 0.993 | locus YGL173C, strain kem1, hits give low values 0.985 | locus YGL227W, strain vid30, hits give low values 0.986 | locus YGL240W, strain doc1, hits give low values 0.953 | locus YGL248W, strain PDE1, hits give low values 1.02 | locus YGL253W, strain hxk2, hits give low values 0.958 | locus YGR135W, strain pre9, hits give low values 1.06 | locus YGR252W, strain gcn5, hits give low values 1.05 | locus YHR013C, strain ard1, hits give low values 1 | locus YHR027C, strain rpn1, hits give low values 0.976 | locus YHR030C, strain SLT2, hits give low values 1 and 0.997 | locus YHR079C, strain IRE1 (second series), hits give low values 1.01 | locus YHR079C, strain IRE1, hits give low values 0.999 | locus YHR094C, strain hxt1, hits give low values 1.02 | locus YHR129C, strain ARP1, hits give low values 1.01 | locus YHR142W, strain chs7, hits give low values 0.976 | locus YHR200W, strain rpn10, hits give low values 1.02 | locus YIL066C, strain RNR3, hits give low values 0.984 | locus YIL073C, strain SPO22, hits give low values 0.998 | locus YIL125W, strain kgd1, hits give low values 1 | locus YIR030C, strain dcg1, hits give low values 0.998 | locus YJL092W, strain hpr5, hits give low values 0.971 | locus YJL095W, strain BCK1 (second series), hits give low values 0.964 | locus YJL095W, strain BCK1, hits give low values 1.03 and 0.994 | locus YJL115W, strain asf1, hits give low values 0.965 | locus YJL129C, strain trk1, hits give low values 0.939 | locus YJL134W, strain LCB3, hits give low values 0.994 | locus YJL154C, strain vps35, hits give low values 0.989 | locus YJL164C, strain tpk1, hits give low values 1.03 | locus YJL166W, strain qcr8, hits give low values 0.972 | locus YJL168C, strain set2, hits give low values 1.01 | locus YJL187C, strain SWE1 (second series), hits give low values 1.04 | locus YJR066W, strain TOR1, hits give low values 0.912 | locus YKL009W, strain mrt4, hits give low values 0.977 | locus YKL068W, hits give low values 0.998 | locus YKL085W, strain MDH1 (second series), hits give low values 0.998 | locus YKL085W, strain MDH1, hits give low values 0.998 | locus YKL160W, strain elf1, hits give low values 1.07 | locus YKL190W, strain CNB1, hits give low values 1 | locus YKR001C, strain vps1, hits give low values 0.994 | locus YKR026C, strain gcn3, hits give low values 0.966 | locus YKR091W, strain srl3, hits give low values 0.992 | locus YLL001W, strain dnm1, hits give low values 0.992 | locus YLL026W, hits give low values 0.981 | locus YLL041C, strain sdh2, hits give low values 0.98 | locus YLR027C, strain aat2, hits give low values 0.99 | locus YLR039C, strain RIC1, hits give low values 1.03 | locus YLR058C, strain SHM2, hits give low values 1.01 | locus YLR102C, strain apc9, hits give low values 1 | locus YLR113W, strain HOG1, hits give low values 1.01 | locus YLR221C, strain rsa3, hits give low values 0.987 | locus YLR258W, strain gsy2, hits give low values 1 | locus YLR262C, strain YPT6 (second series), hits give low values 1 | locus YLR268W, strain sec22, hits give low values 0.991 | locus YLR320W, strain mms22, hits give low values 0.995 | locus YLR342W, strain FKS1 (second series), hits give low values 1.04 | locus YLR342W, strain FKS1, hits give low values 0.992 | locus YLR357W, strain rsc2, hits give low values 0.967 | locus YLR370C, strain arc18, hits give low values 0.989 | locus YLR371W, strain rom2, hits give low values 0.997 | locus YLR384C, strain iki3, hits give low values 0.985 | locus YLR418C, strain cdc73, hits give low values 1.04 | locus YML016C, strain PPZ1, hits give low values 1 | locus YML032C, strain rad52, hits give low values 0.996 | locus YML120C, strain ndi1, hits give low values 1.01 | locus YML124C, strain tub3, hits give low values 1.01 | locus YMR058W, strain fet3, hits give low values 0.993 | locus YMR078C, strain ctf18, hits give low values 1.01 | locus YMR125W, strain sto1, hits give low values 0.983 | locus YMR129W, hits give low values 0.987 | locus YMR205C, strain PFK2, hits give low values 1.01 | locus YMR223W, strain ubp8, hits give low values 1.01 | locus YMR231W, strain pep5, hits give low values 0.981 | locus YMR307W, strain GAS1, hits give low values 0.917 | locus YNL067W, strain RPL9B, hits give low values 1.04 | locus YNL071W, strain lat1, hits give low values 0.976 | locus YNL153C, strain GIM3, hits give low values 1.03 | locus YNL183C, strain NPR1, hits give low values 0.929 | locus YNL209W, strain ssb2, hits give low values 0.982 | locus YNL233W, strain BNI4, hits give low values 1.02 | locus YNL248C, strain rpa49, hits give low values 0.907 | locus YNL250W, strain rad50, hits give low values 1.03 | locus YNL271C, strain bni1, hits give low values 1.01 | locus YNL298W, strain CLA4, hits give low values 0.993 | locus YNL307C, strain MCK1, hits give low values 1.02 | locus YNL322C, strain KRE1 (second series), hits give low values 0.959 | locus YNR049C, strain mso1, hits give low values 0.966 | locus YNR052C, strain pop2, hits give low values 1.03 | locus YOL006C, strain TOP1, hits give low values 1.02 | locus YOL012C, strain htz1 1.17 | locus YOL147C, strain pex11, hits give low values 0.998 | locus YOR001W, strain rrp6, hits give low values 0.909 | locus YOR061W, strain CKA2, hits give low values 0.987 | locus YOR069W, strain VPS5, hits give low values 0.999 | locus YOR070C, strain gyp1, hits give low values 1 | locus YOR080W, strain dia2, hits give low values 0.978 | locus YOR083W, strain WHI5, hits give low values 1.08 | locus YOR106W, strain vam3, hits give low values 1.03 | locus YOR136W, strain idh2, hits give low values 1.01 | locus YOR144C, strain elg1, hits give low values 1 | locus YOR184W, strain ser1, hits give low values 0.981 | locus YOR231W, strain MKK1, hits give low values 0.98 | locus YOR265W, strain rbl2, hits give low values 0.976 | locus YOR270C, strain vph1, hits give low values 1.02 | locus YOR290C, strain snf2, hits give low values 0.996 | locus YOR316C, strain cot1, hits give low values 1.01 | locus YPL051W, strain arl3, hits give low values 1.02 | locus YPL078C, strain atp4, hits give low values 1.04 | locus YPL106C, strain sse1, hits give low values 0.997 | locus YPL240C, strain hsp82, hits give low values 0.976 | locus YPL256C, strain CLN2, hits give low values 0.979 | locus YPR119W, strain clb2, hits give low values 1.01 | locus YPR141C, strain kar3, hits give low values 1.01 | locus YPR163C, strain tif3, hits give low values 1.01 | locus YPR167C, strain met16, hits give low values 1.02 | strain wtn01, hits give low values 0.998
